The subject of one experiment is C33A. Description: Primary qHTS to identify gynecologic anti-cancer compounds using libraries of approved drugs and bioactive compounds (AID 1345084). Note: nearly all actives have a fitted effect of over 55% in size. Conditions: Gynecologic cancer cell panel viability, ATPlite luminescence, 48 h; series mostly up to 57.5 µM. In short, it runs like this:
(§1)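 Five-point cytotoxicity, 48 h drug exposure at 37 C, 5% CO2, on cells seeded 16 h beforehand. ATP content read by ATPlite luminescence.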
(qHTS replaces the single test concentration by a dilution series.)

The test system of another experiment is CAOV3. Described as above. Conditions: Gynecologic cancer cell panel viability, ATPlite luminescence, 48 h; series mostly up to 57.5 µM. In short, it runs like this: as §1
(In ATP-based viability assays light output follows the ATP content of the culture.)

The test system of the next experiment is CASKI. The experiment is described as above. Particulars: Gynecologic cancer cell panel viability, ATPlite luminescence, 48 h; series mostly up to 57.5 µM. In short, it runs like this:
as §1

The next experiment has as its system Es-2. The description is as above. Conditions: Gynecologic cancer cell panel viability, ATPlite luminescence, 48 h; series mostly up to 57.5 µM. The procedure, abridged:
as §1

Another experiment deals with HeLa. Described as above. Particulars: Gynecologic cancer cell panel viability, ATPlite luminescence, 48 h; series mostly up to 57.5 µM. In short, it runs like this: as §1
A further experiment concerns Hek293T. Described as above. Conditions: Gynecologic cancer cell panel viability, ATPlite luminescence, 48 h, control line for the selectivity index; series mostly up to 57.5 µM. In short, it runs like this:
as §1

The next experiment concerns JEG-3. The experiment is described as above. Particulars: Gynecologic cancer cell panel viability, ATPlite luminescence, 48 h; series mostly up to 57.5 µM. In short, it runs like this:
as §1

The next experiment has as its system OV90. The experiment is described as above. Particulars: Gynecologic cancer cell panel viability, ATPlite luminescence, 48 h; series mostly up to 57.5 µM. In short, it runs like this: as §1
For another experiment, the system named is SKOV3. The description is as above. Conditions: Gynecologic cancer cell panel viability, ATPlite luminescence, 48 h; series mostly up to 57.5 µM. In short, it runs like this: as §1
The test system of another experiment is Tov-21-G. The description is as above. Particulars: Gynecologic cancer cell panel viability, ATPlite luminescence, 48 h; series mostly up to 57.5 µM. In short, it runs like this:
as §1

The next experiment concerns Tov112D. Described as above. Conditions: Gynecologic cancer cell panel viability, ATPlite luminescence, 48 h; series mostly up to 57.5 µM. The procedure, abridged:
as §1

Experiment [1] is described as follows: Drug repurposing screens with cells derived from glioblastoma tumor samples (AID 1345199). Note: nearly all actives have a fitted effect of over 40% in size. Note: potency is the fitted concentration of half-maximal effect. Conditions: GBM patient neurospheres viability, ATP luminescence, 48 h. In short, it runs like this:
(§2)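 Primary testing used CD133+ neurospheres from four GBM patients, seven concentrations, 48 h exposure and ATP-based viability; confirmation added three slower-growing patient lines.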

In a further experiment the test system is astro. The experiment is described as above. Particulars: viability, ATP luminescence, 48 h; series mostly up to 45.9 µM. The procedure, abridged:
as §2

Where [2] appears, read: at 45.9 µM (top of the series), tumour line B.
[3] abbreviates: at 45.9 µM (top of the series), tumour line D.
Setting [4] is: at 46.1 µM (top of the series), tumour line C.
The mark [5] stands for this setting: at 46 µM (top of the series), tumour line A.
[6] abbreviates: at 20 µM (top of the series), tumour line C.
[7] abbreviates: at 21.2 µM (top of the series), tumour line B.
Setting [8] is: at 21.2 µM (top of the series), tumour line D.
Setting [9] is: at 21.3 µM (top of the series), tumour line A.
Setting [10] is: at 99.2 µM (top of the series), tumour line C.

Several values for one entry are separate records, joined by “and”; a condition that tells them apart may be missing. Equal entries are not always repeated. Results filed as inconclusive are left out. Some compounds were tested as several samples or in several runs, with calls that do not always agree. Values without a mark were called inactive. Activity calls are given as the source filed them. Calls come from the whole dose curve; as a rule, active = well fitted curve in the direction sought with a large enough effect; inconclusive = small, poorly fitted or top-dose-only effect, or another doubt; inactive = no such curve, though single readings can be large; an effect the other way counts as inactive or inconclusive.
% is set by controls: 0 for no effect and ±100 for the full control effect.

Consider `CN1C(=O)c2ccccc2NC(=O)[C@]12O[C@@H]2c1ccccc1`, for which the Potency result in the experiment on C33A, in the experiment with CAOV3, with CASKI, in the experiment with Es-2, with HeLa and in the experiment with Hek293T was “inactive” in each case. Besides, the Potency entry in the experiment on JEG-3, in the experiment on OV90, in the experiment on SKOV3, in the experiment on Tov-21-G and in the experiment on Tov112D was “inactive” throughout.
`C[C@]12CC[C@H]3[C@@H](CCC4=C(Cl)C(=O)CC[C@@]43C)[C@@H]1CC[C@@H]2O`: the figures for the activity, negative = cell killing in experiment [1] (setting [2]) and in [1] (setting [3]) were -16.4% and -29.9%, respectively. Also, in [1] (tumour line A), the Potency is 12.6 µM (active).
Regarding `Oc1cccc[c]1[Hg][Cl]`, the activity, negative = cell killing in experiment [1] (setting [4]) was -98.2%. Also, the Potency in [1] (tumour line A) was 0.398 µM (active); in experiment [1] (tumour line B) it was 0.562 µM (active); in [1] (tumour line D), 1 µM (active); in the experiment on astro, 2.82 µM (active).
As to `O=[N+]([O-])c1ccccc1`, the activity, negative = cell killing in [1] (setting [2]) was -3.33%; in [1] (setting [3]) it was -6.09%; in [1] (setting [5]), -9.64%; in experiment [1] (setting [4]) it was -9.59%. Besides, the Potency result in the experiment on astro is “inactive”.
For `O=c1ccc2cc(O[C@@H]3O[C@H](CO)[C@@H](O)[C@H](O)[C@H]3O)c(O)cc2o1`, the activity, negative = cell killing in experiment [1] (setting [6]) is -2.02%; in [1] (setting [7]), -12.8%; in [1] (setting [8]), -17.9%; in experiment [1] (setting [9]), -15.8%. Also, the Potency entry with astro is “inactive”.
`C[N+]1([O-])[C@@H]2CC(OC(=O)[C@H](CO)c3ccccc3)C[C@H]1[C@@H]1O[C@@H]12` (stereo not given in full): the activity, negative = cell killing in [1] (setting [6]) was 3.96%; in [1] (setting [7]), 5.23%; in [1] (setting [8]) it was -9%; in experiment [1] (setting [2]), -10.9%; in [1] (setting [3]), -17.4%; in [1] (setting [4]), 30.8%. Also, the Potency result in the experiment with astro was “inactive”.
In the case of `O[C@H]1[C@H]2[C@H](O)CCCN2C[C@H]1O`, the activity, negative = cell killing was 0.771% in experiment [1] (setting [2]), -7.2% in experiment [1] (setting [3]), -40.5% in experiment [1] (setting [5]) and -19.9% in experiment [1] (setting [4]). Further, the Potency result with astro was “inactive”.
With `CNC(C)C(O)c1ccc(O)cc1` (stereo not given), the activity, negative = cell killing in experiment [1] (setting [2]) was -14.1% and -15.9%; in [1] (setting [3]), 3.04% and 6.23%; in experiment [1] (setting [5]) it was -17.8% and -27.7%; in experiment [1] (setting [4]), -5.67% and -20.1%. Besides, the Potency entry with astro was “inactive”.
Consider `COc1ccc2c3c1O[C@H]1[C@@H](O)C=C[C@H]4[C@@H](C2)NCC[C@@]341`, for which the activity, negative = cell killing in experiment [1] (setting [2]) was -18.4%; in experiment [1] (setting [3]), -17.8%; in experiment [1] (setting [4]), -25.3%; in [1] (setting [10]), 6.81%; in experiment [1] (at 108 µM (top of the series), tumour line B), -9.55%; in [1] (at 108 µM (top of the series), tumour line D) it was -1.54%. Further, the Potency result with astro is “inactive”.
On to `CC(=O)OCC(=O)[C@H]1CC[C@H]2[C@@H]3CC[C@H]4C[C@H](O)CC[C@]4(C)[C@H]3C(=O)C[C@]12C`, for which the activity, negative = cell killing in [1] (setting [6]) is -20.2%; in [1] (setting [7]) it was -4.33%; in experiment [1] (setting [8]), 0.678%; in experiment [1] (setting [9]), -6.64%. In addition, the Potency result with astro is “inactive”.
`CC(C)Nc1ccc(Nc2ccccc2)cc1`: in [1] (setting [4]), the activity, negative = cell killing was -13.8%. The Potency is 11.2 µM (active) in [1] (tumour line A), 17.8 µM (active) in [1] (tumour line B), 20 µM (active) in experiment [1] (tumour line D) and 22.4 µM (active) in the experiment on astro.
With `CN1c2ccccc2C(NCCCCCCC(=O)O)c2ccc(Cl)cc2S1(=O)=O` (stereo not given), the activity, negative = cell killing in experiment [1] (setting [2]) was -13.7%; in experiment [1] (setting [3]) it was 2.81%; in [1] (setting [5]) it was -22.5%; in experiment [1] (setting [4]) it was -20.5%.
In the case of `COC1=CC=C2[C@H]3Cc4ccc(OC)c5c4[C@@]2(CCN3C)[C@H]1O5`, the activity, negative = cell killing in [1] (setting [6]) was -9.82%; in experiment [1] (setting [7]), -2.9%; in experiment [1] (setting [8]), -4.5%; in [1] (at 91.6 µM (top of the series), tumour line B), -4.24%; in experiment [1] (setting [10]), 12%. For the same compound, the Potency in experiment [1] (tumour line A) and in [1] (tumour line D) was 35.5 µM (active) in each case. Also, in the experiment on astro, the Potency result is “inactive”.

(Values after PubChem BioAssay (NCATS).)
